KB-V1 MDR tox = KB-V1 MDR subline cytotoxicity; Potency, µM (titrated, usually from 46.1 µM), actives largely listed as cytotoxic; 3.4% of 400,000 active; KB-V1 MDR cells viability, CellTiter-Glo, 72 h; also: nearly all actives have a fitted effect of over 60% in size
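Potencies derive from concentration-effect curves fitted to normalized luminescence (CellTiter-Glo) of KB-V1 cells treated for 72 h at 37 degrees C in phenol-red-free DMEM containing 10% FBS.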
MCF10A rereplic = DNA re-replication induction in MCF 10a cells; MCF 10A DNA re-replication, Hoechst nuclear intensity, 48 h; AID 624296; Potency, µM (series often up to 46.1 µM), hits mostly activators; 2.9% of 350,000 active; also: nearly all actives have a fitted effect of over 50% in size
KB-3-1 cytotox = KB-3-1 parental cell cytotoxicity; KB-3-1 viability, CellTiter-Glo ATP luminescence, 72 h; AID 1347075; Potency, µM (titrated, usually from 46.1 µM), usual class: cytotoxic; 1.4% of 400,000 active; also: nearly all actives have a fitted effect of over 60% in size
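72 h, 37 °C compound treatment of KB-3-1 parental cells; CellTiter-Glo added, 10 min, luminescence read. Data corrected against DMSO-only plates and normalized before curve fitting.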
SW480 rereplic = inducers of DNA re-replication in SW480 colon cancer cells. AID 624297. SW480 DNA re-replication, Hoechst DNA content imaging, 48 h. 1.8% of 340,000 active. Potency, µM (titrated, usually from 46.1 µM), usual class: activators; also: nearly all actives have a fitted effect of over 55% in size
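Image-based DNA-content assay: after two days of treatment, nuclei were labelled with the DNA dye Hoechst and imaged, and hits were compounds raising the count of nuclei showing high fluorescence intensity.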
IL1B secr inh = inflammasome signaling inhibition, IL-1 beta readout | activity change, % at 57.5 µM | AID 743279 | 4.7% of 360,000 active | THP-1 LPS/ATP IL-1B secretion, AlphaLISA, 16 h; active compounds read low; in the data active = activity change below about -50%; inconclusive = mostly about -30% to -49%
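THP-1 cells pretreated 1 hr with compounds (up to 57.5 uM final), then stimulated with LPS (250 ng/mL final) plus ATP (1.25 mM final); secreted IL-1B measured by AlphaLISA after 16 hr, decreased signal indicating inhibition.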
Of the large screens only hits and unclear results are named; the others gave an inactive call. This is a sample that favours compounds with a hit; in the whole collection about 9.9% have one here. Unless noted, calls follow the shape of the dose curve; as a rule, active = well fitted curve in the direction sought with a large enough effect; inconclusive = small, poorly fitted or top-dose-only effect, or another doubt; inactive = no such curve, though single readings can be large; an effect the other way counts as inactive or inconclusive.

Cc1ccc2nc(NCC(N)=O)nc(-c3ccccc3)c2c1	MCF10A rereplic inconclusive, SW480 rereplic 18µM, IL1B secr inh inconclusive
O=C(NCCc1ccccc1)c1ccc(CSc2nc3ccncc3n2Cc2ccccc2)cc1	none (no result: MCF10A rereplic, SW480 rereplic, IL1B secr inh)
O=C(CSc1nnc(CNc2ccc(Cl)cc2)n1Cc1ccccc1)NCc1ccco1	none
Cc1nc(SCC(=O)NC2CCCC2)c2c(C)c(C)sc2n1	MCF10A rereplic inconclusive
Cc1ccn2c(c1)nc(=O)c1cc(S(=O)(=O)N3CCC(C)CC3)c(Cl)cc12	none (no result: MCF10A rereplic, SW480 rereplic, IL1B secr inh)
Cc1ccc(F)c(S(=O)(=O)NC(=O)C2(C)CCN2C(=O)Cc2ccccc2)c1 (stereo unspecified)	none (no result: MCF10A rereplic, SW480 rereplic)
O=C(Nc1ccc2sccc2c1)Nc1nnc(-c2ccncc2)s1	none (no result: MCF10A rereplic, SW480 rereplic, IL1B secr inh)
CCOC(=O)N1CCN(C(=O)c2cc(COc3ccc4ncccc4c3)on2)CC1	KB-V1 MDR tox inconclusive, MCF10A rereplic inconclusive, KB-3-1 cytotox inconclusive
CCCOc1cccc(C(=O)NC(=S)Nc2cccc(C(F)(F)F)c2)c1	SW480 rereplic inconclusive, IL1B secr inh -57
O=[N+]([O-])c1ccc(COc2ccc(-c3[nH]ncc3-c3ccccc3)c(O)c2)cc1	KB-V1 MDR tox inconclusive, MCF10A rereplic inconclusive, KB-3-1 cytotox inconclusive (no result: SW480 rereplic)
CCCCCCCCN1C(=O)[C@H](CC(=O)N2CCSCC2)C[C@@]2(C(=O)OCC)CCCC=C12	KB-V1 MDR tox 23.1µM, KB-3-1 cytotox inconclusive, IL1B secr inh inconclusive (no result: MCF10A rereplic, SW480 rereplic)
Cc1cc(-c2nc3cccnc3s2)ccc1NS(=O)(=O)c1cccs1	MCF10A rereplic 5.8µM, SW480 rereplic inconclusive
CCCC(=O)N1CCN(c2ccc([N+](=O)[O-])cc2Cl)CC1	none
CC(C)c1ccc(CN(Cc2ccco2)c2cnc(S(C)(=O)=O)nc2C(=O)Nc2ccc(F)cc2)cc1	none (no result: MCF10A rereplic, SW480 rereplic, IL1B secr inh)
O=C(NCC1CCCO1)C1CCN(C2CCN(CCCC3CCCC3)CC2)CC1 (stereo unspecified)	MCF10A rereplic 16µM, SW480 rereplic inconclusive
CCOC(=O)N1N=C(CC)CC1(O)C(F)(F)F (stereo unspecified)	KB-V1 MDR tox inconclusive
COc1cccc(/C=N/NC(=O)c2cc3c(OC)c(OC)ccc3[nH]2)c1OC	MCF10A rereplic inconclusive, KB-3-1 cytotox 9.2µM, SW480 rereplic 23µM
C=CCN1C(c2ccccc2)=CS/C1=C(\C#N)c1nnc2n1CCCCC2	KB-V1 MDR tox inconclusive
Cc1ccc(NC(=O)/C=C/c2ccco2)cc1S(=O)(=O)N1CCCCCC1	MCF10A rereplic inconclusive, KB-3-1 cytotox inconclusive
Cc1cccc(CN2C(=O)[C@H]3Cc4c([nH]c5ccccc45)C(C)(C)N3C2=O)c1	KB-V1 MDR tox inconclusive, MCF10A rereplic 16µM, KB-3-1 cytotox inconclusive, SW480 rereplic inconclusive (no result: IL1B secr inh)
Cc1cc(S(=O)(=O)c2ccc([N+](=O)[O-])cn2)ccc1Br	KB-V1 MDR tox inconclusive, MCF10A rereplic inconclusive, KB-3-1 cytotox inconclusive, IL1B secr inh -106.4
COc1ccccc1N1CCN(C(=O)c2cn(C)c3ccc(S(=O)(=O)N(C)C4CCCCC4)cc3c2=O)CC1	KB-3-1 cytotox inconclusive (no result: MCF10A rereplic, SW480 rereplic, IL1B secr inh)
CC(=O)c1cccc(NC(=O)COc2ccccc2)c1	none
COc1ccc(Nc2cc(C)c3cc(NC(=O)COc4cccc(C)c4)ccc3n2)cc1	KB-3-1 cytotox inconclusive (no result: MCF10A rereplic, SW480 rereplic, IL1B secr inh)
COC(=O)c1ccc(NC(=O)COc2ccc(S(=O)(=O)N3CCCCC3)cc2)cc1	KB-V1 MDR tox 5.2µM
COc1ccc(S(=O)(=O)NC2CCCCCC2)cc1C(N)=O	none
COC(=O)c1cccc(/C=N/NC(N)=S)c1O	KB-V1 MDR tox 15µM, KB-3-1 cytotox inconclusive, SW480 rereplic inconclusive
Cc1ccccc1CN1CCN(C(=O)CC(C)C)CC1	none
COC(=O)c1ccccc1S(=O)(=O)N1CCC(c2nc3ccccc3o2)CC1	KB-V1 MDR tox 12µM
CC(C)(C)n1nc2c(c1NC(=O)Cc1ccc([N+](=O)[O-])cc1)CS(=O)(=O)C2	none (no result: KB-V1 MDR tox, KB-3-1 cytotox)
COc1ccc2cc(CN(Cc3cccs3)Cc3nnnn3Cc3ccccc3)c(=O)[nH]c2c1	KB-V1 MDR tox inconclusive, KB-3-1 cytotox inconclusive
CCOC(=O)c1c(C)oc2c1c(C=NCC1CCCO1)c(O)c1ccccc12 (stereo unspecified)	KB-V1 MDR tox inconclusive, MCF10A rereplic inconclusive, KB-3-1 cytotox inconclusive
CCc1cccc(CC)c1NC(=S)N1CCn2cccc2C1c1cccnc1 (stereo unspecified)	MCF10A rereplic inconclusive
Cc1ccc(CN2C(=O)S/C(=C\c3ccccc3OCC(=O)O)C2=O)cc1	none
ON/C=N/C(=S)Nc1ncc(C(F)(F)F)cc1Cl	KB-V1 MDR tox inconclusive
O=C(Nc1cccc(Cl)c1)N(CCN1CCOCC1)Cc1cccc(Cl)c1	MCF10A rereplic inconclusive, SW480 rereplic inconclusive, IL1B secr inh -76.5
CCNC(=O)N(C)C[C@H]1N[C@@](CC)(C(=O)OC)[C@H]2C(=O)N(C)C(=O)[C@@H]12	none
C(=C\c1c[nH]c2ccccc12)/c1nccc2ccccc12	none (no result: MCF10A rereplic, SW480 rereplic, IL1B secr inh)
Cc1cc2cc(CN(Cc3nnnn3C3CCCCC3)CC3CCCO3)c(=O)[nH]c2cc1C (stereo unspecified)	KB-V1 MDR tox inconclusive, MCF10A rereplic inconclusive, IL1B secr inh -66
CCOC(=O)Nc1cc2c(cc1[N+](=O)[O-])-c1ccccc1C2=O	none
COc1cc(C)c(C(C)C)cc1S(=O)(=O)n1cnc(C)c1	KB-V1 MDR tox inconclusive, MCF10A rereplic inconclusive, KB-3-1 cytotox 5.2µM, SW480 rereplic 5.2µM
Cc1nn(-c2ccccc2)c2c1C(=O)N(Cc1ccccc1)C(=O)C(C)(C)C2	none
Cc1cc(-c2nc3ncccc3o2)ccc1NC(=O)COc1cc(C)c(Cl)c(C)c1	none (no result: MCF10A rereplic, SW480 rereplic, IL1B secr inh)
CC1CCN(c2ccc(NC(=O)c3ccc([N+](=O)[O-])o3)cc2)CC1	KB-V1 MDR tox 10.3µM, MCF10A rereplic 3.26µM, KB-3-1 cytotox 5.17µM, SW480 rereplic 9.2µM, IL1B secr inh -109.0
CN(c1ccccc1)S(=O)(=O)c1cccc(NC(=O)c2cc(=O)c3ccccc3o2)c1	KB-V1 MDR tox inconclusive, MCF10A rereplic 26µM, IL1B secr inh -52
C/C(=C\c1ccccc1)C(=O)NCCN1CCOCC1	none
COc1ccc(CCN2C(=O)c3cccc4cccc(c34)C2=O)cc1OC	none
Cn1ccnc1C(=O)c1cccc([N+](=O)[O-])c1	none
O=C(Nc1ccccc1)NC1CCCc2ccccc21 (stereo unspecified)	SW480 rereplic 1.2µM
BrC(=C\c1ccccc1)/C=N/n1cnnc1	KB-V1 MDR tox inconclusive, MCF10A rereplic 16µM
COc1ccc(CN(C)C[C@@H]2OCc3cnnn3CCCC(=O)N([C@H](C)CO)C[C@H]2C)cc1	none (no result: MCF10A rereplic, SW480 rereplic)
CN(C)C(CNC(=O)c1ccc(S(=O)(=O)Nc2ccccc2F)cc1)c1ccco1 (stereo unspecified)	KB-V1 MDR tox inconclusive
Cc1ccc(NC(=O)Cn2c(=O)n(CCC(=O)NCc3ccccc3Cl)c(=O)c3ccccc32)c(C)c1	KB-V1 MDR tox inconclusive (no result: MCF10A rereplic, SW480 rereplic, IL1B secr inh)
CCc1noc(C)c1C(=O)N1CCN(S(=O)(=O)c2c(C)c(C)cc(C)c2C)CC1	KB-V1 MDR tox 10µM
CCOc1ccc(NC(=O)CCCn2c(C)c3cnn(-c4ccccc4)c(=O)c3c2C)cc1	none (no result: MCF10A rereplic, SW480 rereplic, IL1B secr inh)
COC(=O)C1Cc2c([nH]c3ccccc23)C2CCC(=O)N12 (stereo unspecified)	none (no result: MCF10A rereplic, SW480 rereplic)
COc1ccc(OC)c(-c2csc(-c3c(N)c(C(=O)c4ccc(Cl)cc4)n4ccccc34)n2)c1	none (no result: MCF10A rereplic, SW480 rereplic, IL1B secr inh)
